This is one part of a sample in which the strongest signals are shown more often than they occur.
What was measured:
Assay in all cases: glycan array binding signal (z-score within array); higher = stronger binding
Conditions in all cases: glycan notation: IUPAC condensed, linker removed
[1] = molecular target: Fuc(a1-2)Gal(b1-3)[Fuc(a1-4)]GlcNAc
Summary of the method: (§1)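 Glycan array binding is given as a within-array Z-score, which can be read as non-binding when negative. The arrays, 3228 of them, came from the Consortium for Functional Glycomics database and were retained only where the protein sequence was available. Z-scores were averaged across arrays of the same protein sequence at different concentrations or buffers and across linkers.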

[2] = molecular target: Fuc(a1-2)Gal(b1-3)[Fuc(a1-4)]GlcNAc(b1-3)[Fuc(a1-3)[Gal(b1-4)]GlcNAc(b1-6)]Gal(b1-4)Glc
Summary of the method: as §1

[3] = molecular target: Fuc(a1-2)Gal(b1-4)Fuc(a1-3)]GlcNAc(b1-2)Man(a1-3)[Fuc(a1-2)Gal(b1-4)[Fuc(a1-3)]GlcNAc(b1-2)Man(a1-6)]Man(b1-4)GlcNAc(b1-4)GlcNAc
Summary of the method: as §1

[4] = molecular target: Fuc(a1-2)Gal(b1-4)GlcNAc
Summary of the method: as §1

[5] = molecular target: Fuc(a1-2)Gal(b1-4)GlcNAc(b1-6)GalNAc
Summary of the method: as §1

[6] = molecular target: Fuc(a1-2)Gal(b1-4)[Fuc(a1-3)]GlcNAc(b1-3)GalNAc
Summary of the method: as §1

[7] = molecular target: Fuc(a1-2)Gal6S(b1-3)GlcNAc6S
Summary of the method: as §1

[8] = molecular target: Fuc(a1-2)[Gal(a1-3)]Gal(b1-3)GlcNAc
Summary of the method: as §1

[9] = molecular target: Fuc(a1-2)[Gal(a1-3)]Gal(b1-4)[Fuc(a1-3)]Glc
Summary of the method: as §1

[10] = molecular target: Fuc(a1-2)[GalNAc(a1-3)]Gal(b1-3)GalNAc(b1-3)Gal(a1-4)Gal(b1-4)Glc
Summary of the method: as §1

[11] = molecular target: Fuc(a1-2)[GalNAc(a1-3)]Gal(b1-4)GlcNAc(b1-2)Man(a1-3)[Fuc(a1-2)[GalNAc(a1-3)]Gal(b1-4)GlcNAc(b1-2)Man(a1-6)]Man(b1-4)GlcNAc(b1-4)[Fuc(a1-6)]GlcNAc
Summary of the method: as §1

[12] = molecular target: Fuc(a1-2)[GalNAc(a1-3)]Gal(b1-4)GlcNAc(b1-3)Gal(b1-4)GlcNAc
Summary of the method: as §1

[13] = molecular target: Fuc(a1-2)[GalNAc(a1-3)]Gal(b1-4)[Fuc(a1-3)]GlcNAc(b1-3)GalNAc
Summary of the method: as §1

[14] = molecular target: Fuc(a1-3)[Gal(b1-4)]GlcNAc(b1-2)Man
Summary of the method: as §1

[15] = molecular target: Fuc(a1-3)[Gal(b1-4)]GlcNAc(b1-3)GalNAc
Summary of the method: as §1

[16] = molecular target: Fuc(a1-3)[Gal(b1-4)]GlcNAc(b1-6)GalNAc
Summary of the method: as §1

[17] = molecular target: Gal(a1-3)Gal(b1-3)[Fuc(a1-4)]GlcNAc(b1-2)Man(a1-3)[Gal(a1-3)Gal(b1-3)[Fuc(a1-4)]GlcNAc(b1-2)Man(a1-6)]Man(b1-4)GlcNAc(b1-4)GlcNAc
Summary of the method: as §1

[18] = molecular target: Gal(a1-4)GlcNAc
Summary of the method: as §1

[19] = molecular target: Gal(b1-3)[Neu5Ac(a2-6)]GlcNAc(b1-4)Gal(b1-4)Glc
Summary of the method: as §1

[20] = molecular target: Gal(b1-4)Glc6S
Summary of the method: as §1

[21] = molecular target: Gal(b1-4)GlcNAc(b1-3)Gal(b1-3)GalNAc
Summary of the method: as §1

[22] = molecular target: Gal(b1-4)GlcNAc(b1-3)Gal(b1-3)GlcNAc
Summary of the method: as §1

[23] = molecular target: Gal(b1-4)GlcNAc(b1-3)Gal(b1-4)GlcNAc
Summary of the method: as §1

[24] = molecular target: Gal(b1-4)GlcNAc(b1-3)GalNAc
Summary of the method: as §1

[25] = molecular target: Gal(b1-4)GlcNAc(b1-3)[Fuc(a1-3)GlcNAc(b1-6)]Gal(b1-4)Glc
Summary of the method: as §1

[26] = molecular target: Gal(b1-4)GlcNAc(b1-3)[GlcNAc(b1-6)]Gal(b1-4)GlcNAc
Summary of the method: as §1

[27] = molecular target: Gal3S(b1-3)GlcNAc
Summary of the method: as §1

[28] = molecular target: Gal3S(b1-3)[Fuc(a1-4)]GlcNAc
Summary of the method: as §1

[29] = molecular target: Gal3S6S(b1-4)GlcNAc6S
Summary of the method: as §1

B1: Epa2 (Candida glabrata) (protein)
chain: MGSSHHHHHHSSGLVPRGSHMASSKDPTSFPMGCSPQVLKTQPGLAVKLYSYGHPVPGCAYNTYQYPDFPRSGYKKERKLADITGVNGRIDIDLKPNDPCRVLSGNLPSNYNYQNTLTYTNFTMILYGYFQPKVTGYHTFNLEADDLLFMNLGAGNAFDCCRAESTLDNFGNYQSYSIWGTDKATADLTVFLVSGIYYPIRLFYVNRDNNAVLDFSFSTEFNKEIIHDFTSYFFSASDEEQCPGNI
What does the source list for B1?
glycan array binding signal (z-score) [1]: 0.672; glycan array binding signal (z-score) [2]: 0.365; glycan array binding signal (z-score) [3]: 0.533; glycan array binding signal (z-score) [4]: -0.046; glycan array binding signal (z-score) [5]: 2.02; glycan array binding signal (z-score) [6]: 4.06; glycan array binding signal (z-score) [7]: 1.81; glycan array binding signal (z-score) [8]: -0.553; glycan array binding signal (z-score) [9]: -0.56; glycan array binding signal (z-score) [10]: -0.252; glycan array binding signal (z-score) [11]: -0.26; glycan array binding signal (z-score) [12]: -0.172; glycan array binding signal (z-score) [13]: 4.26; glycan array binding signal (z-score) [14]: -1.15; glycan array binding signal (z-score) [15]: 0.659; glycan array binding signal (z-score) [16]: 2.23; glycan array binding signal (z-score) [17]: -0.479; glycan array binding signal (z-score) [18]: 2.5; glycan array binding signal (z-score) [19]: 0.015; glycan array binding signal (z-score) [20]: -0.198; glycan array binding signal (z-score) [21]: 0.503; glycan array binding signal (z-score) [22]: -0.725; glycan array binding signal (z-score) [23]: -0.158; glycan array binding signal (z-score) [24]: -0.071; glycan array binding signal (z-score) [25]: 0.111; glycan array binding signal (z-score) [26]: -1.09; glycan array binding signal (z-score) [27]: -0.16; glycan array binding signal (z-score) [28]: 0.641; glycan array binding signal (z-score) [29]: 2.14
